# Reference: PubChem BioAssay AID1508624 (National Center for Advancing Translational Sciences (NCATS), 2021)
# Screen size: about 48,000 compounds; about 120 (0.25%) were called active. A call without a number means that no potency is given here. Inconclusive results (about 4%) are left out. The sample holds actives, similar compounds and a random draw of the others, so the mix is not that of the screen. Values without a mark were called inactive. The call rests on the fitted dose curve; in most records, active means well fitted activation curve with a large enough effect; inconclusive means small, poorly fitted or top-dose-only effect, or another doubt; inactive means no such curve, though single readings can be large or run the other way.
# Test: Primary qHTS for Identification of Small Molecule Activators of Huntingtin-Antisense Promoter Activity; further: nearly all actives have a fitted effect of over 55% in size
# Conditions: HEK293 HTT-AS promoter firefly luciferase reporter, 24 h; series mostly up to 57.5 µM
# From the text: Assay Provider: Russell L. Margolis M.D.
# Department Neurology, Johns Hopkins University School of Medicine, Baltimore, MD
# Huntington's Disease (HD) is a neurodegenerative disorder caused by a CAG repeat expansion in exon 1 of huntingtin (HTT). While there are currently no disease-modifying treatments for HD, recent efforts have focused on development of nucleotide-based therapeutics to lower HTT expression. As an alternative to siRNA or oligonucleotide methods, we hypothesized that suppression of HTT expression might be accomplished by small molecules that either (1) directly decrease HTT expression by suppressing HTT promoter activity or (2) indirectly decrease HTT expression by increasing the promoter activity of HTT-AS, the gene antisense to HTT that appears to inhibit expression of HTT.
# We developed and employed a high throughput screen for modifiers of HTT and HTT-AS promoter activity using luminescent reporter HEK293 cells; of the 52,041 compounds tested, we identified 898 replicable hits. We used a rigorous stepwise approach to assess compound toxicity and the capacity of the compounds to specifically lower huntingtin protein in 5 different cell lines, including HEK293 cells, HD lymphoblastoid cells, mouse primary neurons, HD iPSCs differentiated into cortical-like neurons, and HD hESCs. We found no compounds which were able to lower huntingtin without lowering cell viability in all assays, though the potential efficacy of a few compounds at non-toxic doses could not be excluded.
# SEQUENCE No. (1, 2, 3, etc.); […] (e.g., Cells, Incubation, Reagent, etc.); VALUE and DESCRIPTION.
# 1; Reagent; 4 uL; 2,500 Hek293 luciferase reporter cells per wells
# 3; Compound; 23 nL; Control inhibitor / compound library
# 5; Reagent; 2.5 uL; Firefly Luc reagent; Dual-Glo Luciferase Reporter Assay System (Promega)
# 6; Time; 10 min; room temperature incubation
# 7; Detection; Luminescence; FLuc
# NOTES (numbers refer to sequence above)
# 1; High-throughput screening, measuring luminescence from a Hek293 luciferase reporter, was performed in 1,536 well white-walled tissue-culture treated plates. 2,500 cells were plated in 4 µL of Opti-MEM per well using a Multidrop Combi Reagent Dispenser (ThermoFisher).
# 2; Assay plates were cultured for 24 hours.
# 3; Control inhibitor (PTC124; final concentration of 50 uM) and compound library (at final concentrations of 460 nM - 57.5 uM) were added to the assay plate using the Kalypsis Pintool Robotic System equipped with 1536 pinheads.
# 4; Cells were then incubated for 24 hours at 37 degrees C prior to luminescence measurements.
# 5; In all cases, luminescence was measured using the Dual-Glo Luciferase Reporter Assay System (Promega) following the manufacturer's instructions.
# 6; Room temperature incubation.
# 7; Luminescence signal was obtained using the PerkinElmer ViewLux plate reader. Results were normalized to vehicle control (0% activity) and zero RLU (-100% activity).
# Potency means the concentration at half of the fitted maximal effect.
SMILES,"activity change, positive = activation",Potency
CCCCC12CN3CC(C)(CN(C1)C3c1ccc(O)c(OC)c1)C2=O (configuration not stated),inactive,
O=C(CC(c1cccs1)N1Cc2ccccc2C1=O)Nc1ccc(F)cc1F (configuration not stated),inactive,
CCN(CC)CCNc1ncnc2c1cnn2-c1cc(Cl)ccc1C,inactive,
CC(C)CCNC(=O)CSc1nc2ccccc2nc1Cc1ccc(Cl)cc1,inactive,
COc1cc(NC(=O)CN2CCN(S(=O)(=O)c3ccc(Br)cc3)CC2)cc(OC)c1,inactive,
CCOc1ccc(NC(=O)CC2C(=O)N(c3cccc(OC)c3)C(=O)N2C2CCCCC2)cc1 (configuration not stated),inactive,
COc1ccccc1N1CCN(C(CNC(=O)C(=O)NCc2ccc(C)cc2)c2cccnc2)CC1 (configuration not stated),inactive,
CC(C)CNc1ncnc2c1nnn2C,inactive,
Cc1ccc(NS(=O)(=O)c2ccc3c(c2)CC(=O)N3)cc1Cl,inactive,
COc1cc(OC)cc(C(=O)Nc2ccc3nc(Nc4cccc(C(F)(F)F)c4)cc(C)c3c2)c1,inactive,
CCn1cc(C(=O)N2CCN(c3cc(Cl)ccc3C)CC2)c(=O)c2cc(S(=O)(=O)N3CCCC3)ccc21,"10.5% [at 11.5 µM, percent change from vehicle, -100% = no light]",
Cc1ccc(N2CC(NC(=O)Cc3cccs3)CC2=O)cc1 (configuration not stated),inactive,
Cc1ccc(C)c(Cn2c(C)c(CNCc3ccc(F)cc3)c(C(=O)O)c2C)c1,inactive,
Cc1ccc(OCC(=O)OCc2cc(=O)n3nc(C4CC4)sc3n2)cc1C,inactive,
COc1ccc(CCC(=O)NCCc2csc(-c3ccc(Cl)cc3)n2)cc1,inactive,
CSc1nc(Nc2ccc(F)cc2)cc(-c2ccccc2)n1,inactive,
CCOC(=O)c1cccc(NC(=O)c2cc(S(=O)(=O)N3CCCC(C)C3)cn2C)c1 (configuration not stated),inactive,
CSc1ccccc1-c1nnc(NC(=O)c2ccc3c(c2)OCCO3)o1,inactive,
CCn1c(CN2CCC(C)CC2)nc2cc(NC(=O)c3ccccc3[N+](=O)[O-])ccc21,inactive,
Cc1cc(Cl)ccc1NC(=O)Cc1ccc(NC(=O)N2CCCCc3ccccc32)cc1,inactive,
CSc1ccc(NC(=O)Cn2nnnc2-c2ccccc2F)cc1,inactive,

SMILES,"activity change, positive = activation",Potency
CC1CCN(c2nc3ccc(C(=O)N4CCN(c5ccccc5)CC4)cc3s2)CC1,inactive,
Cc1cccc(N2CCN(C(=O)Cn3ncc4c5ccccc5n(C)c4c3=O)CC2C)c1 (configuration not stated),inactive,
COc1ccc(NC(=O)CCc2nnc3n(CC(C)C)c(=O)c4ccccc4n23)cc1OC,inactive,
Cc1ccc(-c2cnc(NCc3ccc(C(C)C)cc3)n2C)cc1,inactive,
Cc1cc(C)cc(NC(=O)CCCc2nc(-c3ccccc3Cl)no2)c1,inactive,
CC(C)(C)c1ccc(C(=O)NCC(c2ccc(Cl)cc2)N2CCOCC2)cc1 (configuration not stated),inactive,
COc1ccc(-c2nc3c4ccccc4n(CC(=O)Nc4ccc(C(C)=O)cc4)c(=O)n3n2)cc1,inactive,
Cc1ccc(Cl)cc1N(C)C(=O)C1CCCN(c2ncnc3onc(-c4ccc(F)cc4)c23)C1 (configuration not stated),inactive,
COCCNC(=O)c1ccc2c(c1)N=C(C)c1cc(C)ccc1S2,inactive,
CC1CCCN(S(=O)(=O)c2ccc3[nH]c(=O)cc(C(=O)NCCc4ccc(Cl)cc4)c3c2)C1 (configuration not stated),inactive,
Cc1ccccc1OCCSc1nc2ccc(NC(=O)c3ccco3)cc2s1,inactive,
COc1ccc(CNC(=O)COCc2cc(-c3cccs3)on2)cc1OC,inactive,
Cc1ccc2nc(CNC(=O)c3ccccc3)[nH]c2c1,,4.47 µM (active)
Cc1ccc2onc(CC(=O)N3CCN(c4ccc(Cl)cc4)CC3)c2c1,inactive,
Cc1cccn2c(=O)c3cc(C(=O)NC(C)c4ccccc4)c(=N)n(CCCO)c3nc12 (configuration not stated),inactive,
COc1ccc(CN2C(=O)C(NC(=O)c3cccc(C)c3)(C(F)(F)F)N=C2c2ccccc2)cc1 (configuration not stated),inactive,
COc1ccc(-c2nc(CN3CCC(C(=O)NCc4ccccc4)CC3)c(C)o2)cc1OC,inactive,
COc1ccc(Cl)cc1NC(=O)CSc1nc2ccccc2c2nc(-c3ccccc3)nn12,inactive,
CCOC(=O)N1CCC(NC(=O)c2cnn(-c3cccc(C)c3)c2C2CCN(C(=O)OC(C)(C)C)CC2)CC1,inactive,
COc1cccc(NC(=O)N(Cc2cn(C)c3ccccc23)C2CCCCCC2)c1,inactive,
COc1ccc(Cl)cc1NC(=O)Cn1c(=O)c2ccccc2n2nncc12,inactive,

SMILES,"activity change, positive = activation",Potency
CC(C)c1ccc(C2CC(=O)N3CN(C4CCCCC4)CSC3=C2C#N)cc1 (configuration not stated),inactive,
COc1ccc(-c2cn3nc(N4CCC(C(=O)Nc5cccc(C)c5C)CC4)sc3n2)cc1,inactive,
COc1ccc(C(=O)Nc2ccc(-n3nncc3-c3ccccc3)cc2)cc1OC,inactive,
Cc1nnc(SCC(=O)NCc2ccccc2Cl)c2nn(-c3ccccc3)c(C)c12,inactive,
O=C(NCC(c1ccc(Cl)cc1)N1CCOCC1)c1ccccc1F (configuration not stated),inactive,
O=C(Nc1cc(-c2nc3ccccc3o2)ccc1Cl)c1cc([N+](=O)[O-])ccc1N1CCOCC1,inactive,
COc1ccc(-c2nnc(SCC(=O)Nc3ccccc3C)o2)cc1OC,inactive,
CCCc1nn2c(=O)cc(COC(=O)c3ccc(NC(=O)COc4ccc(F)cc4)cc3)nc2s1,inactive,
COc1cc(-c2nnn(CC(=O)NCc3ccccc3)n2)cc(OC)c1OC,inactive,
CC(C)CNc1ccnc(NCc2csc(-c3ccccc3)n2)n1,inactive,
CN(Cc1ccccc1)C(=O)CCS(=O)(=O)c1cc(Br)cc2c1N(C(=O)C1CC1)CC2,inactive,
COc1ccc(CCNC(=O)Cn2c(=O)cc(C(F)(F)F)c3c(C)nn(C)c32)c(OC)c1,inactive,
Cc1ccc(OC(=O)CSc2nnc(-c3cccs3)o2)cc1,inactive,
CSc1ccc(C2C(C(=O)Nc3ccccc3)=C(C)Nc3nc4ccccc4n32)cc1 (configuration not stated),inactive,
Cc1ccc(C)c(N2CCN(CCCNC(=O)Nc3ccc(Cl)cc3)CC2)c1,inactive,
Cn1cc(S(=O)(=O)N2CCCCCC2)cc1C(=O)N1CCN(c2ccc(F)cc2)CC1,inactive,
CCOC(=O)c1ccccc1NC(=O)c1nn(-c2ccc(OC)c(Cl)c2)c(=O)c2c1c1ccccc1n2C,inactive,
CCOc1ccc(N(CC)S(=O)(=O)N2CCCC(C(=O)NCc3ccc(SC)cc3)C2)cc1 (configuration not stated),inactive,
COc1cccc(CNC(=O)Cn2ncn3c(cc4ccccc43)c2=O)c1,inactive,
O=C(CSc1nccn1-c1ccc(F)cc1)Nc1cccc2ccccc12,inactive,
